Legend:
Conditions in all cases: concentration: 1 μM, replicates: in singlicate; n = 1
PAK1 = system: PAK1
PAK2 = system: PAK2
PAK3 = system: PAK3
PAK4 = system: PAK4
PAK6 = system: PAK6
PAK7 = system: PAK7
PCTK1 = system: T1, PCTK1
T1 construct: gene CDK16

PCTK2 = system: T2, PCTK2
T2 construct: gene CDK17

PCTK3 = system: T3, PCTK3
T3 construct: gene CDK18

PDGFRA = system: PDGFRA
PDGFRB = system: PDGFRB
PDPK1 = system: PDPK1
PFTAIRE2 = system: PFTAIRE2
PFTK1 = system: T4, PFTK1
T4 construct: gene CDK14

PHKG1 = system: PHKG1
PHKG2 = system: PHKG2
PIK3C2B = system: PIK3C2B
PIK3C2G = system: PIK3C2G
PIK3CA = system: PIK3CA
PIK3CB = system: PIK3CB
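Note: KINOMEscan kinase panel screen.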

Row | Structure (SMILES) | %Inh (PAK1) | %Inh (PAK2) | %Inh (PAK3) | %Inh (PAK4) | %Inh (PAK6) | %Inh (PAK7) | %Inh (PCTK1) | %Inh (PCTK2) | %Inh (PCTK3) | %Inh (PDGFRA) | %Inh (PDGFRB) | %Inh (PDPK1) | %Inh (PFTAIRE2) | %Inh (PFTK1) | %Inh (PHKG1) | %Inh (PHKG2) | %Inh (PIK3C2B) | %Inh (PIK3C2G) | %Inh (PIK3CA) | %Inh (PIK3CB)
1 | Cc1cccc(-c2nc(Nc3ccc4[nH]nnc4c3)c3ccccc3n2)n1 [GW867587] | 9% | 41% | 0% | 0% | 0% | 0% | 0% | 0% | 0% | 0% | 0% | 0% | 0% | 0% | 0% | 0% | 0% | 0% | 0% | 0%
2 | CNc1nccc(-c2c(-c3ccc(F)cc3)ncn2C2CCN(C)CC2)n1 [SB-222903] | 0% | 13% | 0% | 0% | 0% | 0% | 0% | 0% | 0% | 0% | 17% | 0% | 0% | 0% | 0% | 0% | 0% | 0% | 0% | 0%
3 | Cn1ccc2ncnc(Oc3ccc(NC(=O)Nc4cccnc4)c(Cl)c3)c21 | 17% | 24% | 38% | 1% | 16% | 0% | 19% | 12% | 0% | 91.8% | 99.7% | 0% | 10% | 0% | 15% | 0% | 6% | 19% | 4% | 3%
4 | C[C@@H]1CCN(C(=O)CO)C[C@@H]1N(C)c1ncnc2[nH]ccc12 | 0% | 0% | 0% | 0% | 0% | 2% | 0% | 0% | 4% | 0% | 14% | 0% | 0% | 0% | 4% | 0% | 0% | 3% | 0% | 0%
5 | O=C(c1ccc(-c2cc(-c3c[nH]nc3-c3ccccn3)ccn2)cc1)N1CCCC1 [GW792479] | 8% | 0% | 0% | 16% | 9% | 0% | 0% | 0% | 3% | 0% | 4% | 0% | 6% | 0% | 0% | 19% | 0% | 5% | 0% | 0%
6 | COC(=O)c1c(-c2ccccc2)c2cc(Cl)ccc2c(=O)n1Cc1ccc(S(C)(=O)=O)cc1 | 6% | 0% | 0% | 0% | 0% | 0% | 28% | 3% | 0% | 15% | 78% | 16% | 0% | 11% | 4% | 0% | 10% | 24% | 10% | 21%
7 | CNc1nccc(-c2c(-c3ccc(F)cc3)ncn2CCCN2CCOCC2)n1 [SB-222516] | 65% | 85% | 0% | 0% | 0% | 0% | 0% | 0% | 0% | 0% | 4% | 0% | 9% | 0% | 0% | 0% | 0% | 3% | 0% | 6%
8 | CC(C)(C)c1ccc(-n2cnc3c(N)ncnc32)cc1 [SKF-97263] | 9% | 0% | 22% | 0% | 0% | 0% | 0% | 0% | 30% | 13% | 31% | 5% | 16% | 32% | 0% | 0% | 100% | 12% | 100% | 0%
9 | COc1ccc(-c2oc3ncnc(N)c3c2-c2ccc(OC)cc2)cc1 [SB-589132] | 0% | 16% | 14% | 0% | 0% | 0% | 0% | 0% | 14% | 17% | 41% | 0% | 17% | 0% | 0% | 0% | 0% | 10% | 0% | 0%
10 | Oc1ccc2ncnc(Nc3ccc(OCc4ccccc4)cc3)c2c1 [GI262866] | 22% | 29% | 87% | 0% | 0% | 0% | 10% | 0% | 13% | 0% | 21% | 0% | 13% | 29% | 0% | 0% | 0% | 0% | 0% | 0%
11 | CC(C)(C)OC(=O)NC1CCCN(c2cc(-c3ccc4c(N)n[nH]c4c3)nc(N)n2)C1 (stereo not shown) [GSK2286096] | 0% | 1% | 0% | 0% | 0% | 0% | 4% | 6% | 17% | 0% | 14% | 84% | 18% | 0% | 0% | 0% | 0% | 0% | 0% | 0%
12 | CSc1nn2c(=O)cc(N3CCOCC3)nc2n1Cc1cccc(Cl)c1Cl [GSK2347225] | 13% | 13% | 15% | 0% | 0% | 26% | 15% | 0% | 0% | 0% | 24% | 0% | 45% | 20% | 0% | 0% | 80% | 33% | 15% | 100%
13 | Cl.Fc1ccccc1COc1ccc(Nc2ncnc3ccc(-c4nnc(C(F)(F)F)o4)cc23)cc1Cl [GW424170] | 0% | 0% | 0% | 0% | 0% | 10% | 0% | 0% | 17% | 0% | 20% | 0% | 6% | 0% | 0% | 7% | 0% | 0% | 0% | 0%
14 | O=C(Nc1ccccc1F)NC1CCN(c2ccnc(Nc3ccc(F)cc3)n2)C1 (stereo not shown) [GSK1379722] | 2% | 16% | 0% | 0% | 0% | 0% | 6% | 0% | 18% | 0% | 8% | 14% | 7% | 14% | 13% | 0% | 0% | 0% | 0% | 0%
15 | FC(F)(F)c1cc(Nc2nccc(-c3c(-c4ccc(Cl)cc4)nn4ncccc34)n2)ccc1Cl [GW829351] | 0% | 17% | 0% | 0% | 0% | 0% | 0% | 0% | 0% | 0% | 3% | 0% | 0% | 0% | 0% | 0% | 0% | 0% | 0% | 0%
16 | Cc1cc(N2CCC(NS(=O)(=O)c3ccc(F)cc3)CC2)nc(Nc2cccc(C#N)c2)n1.O=C(O)C(F)(F)F [GSK1653537] | 0% | 19% | 6% | 0% | 0% | 0% | 0% | 0% | 18% | 0% | 0% | 15% | 10% | 9% | 17% | 0% | 0% | 6% | 0% | 2%
17 | Cc1ccc(C)c(NC(=O)NCCNc2ccnc(Nc3ccc(F)cc3)n2)c1 [GSK1379878] | 0% | 0% | 0% | 0% | 100% | 0% | 0% | 0% | 0% | 0% | 6% | 0% | 10% | 0% | 0% | 0% | 0% | 0% | 0% | 0%
18 | CC(C)N1CCC(n2cnc(-c3ccc(F)cc3)c2-c2ccnc(N)n2)CC1 [SB-223132] | 19% | 23% | 0% | 26% | 0% | 0% | 0% | 0% | 7% | 0% | 0% | 5% | 0% | 2% | 28% | 0% | 0% | 0% | 0% | 0%
19 | Clc1ccc(-c2cc(-c3c[nH]nc3-c3ccccn3)ccn2)cc1 [GW681251] | 3% | 0% | 2% | 39% | 1% | 0% | 0% | 0% | 12% | 0% | 62% | 0% | 1% | 0% | 0% | 0% | 0% | 0% | 0% | 0%
20 | Fc1ccc(-c2ncn(CCCNCc3ccccc3)c2-c2ccncc2)cc1 | 30% | 25% | 0% | 11% | 11% | 14% | 7% | 0% | 8% | 0% | 24% | 6% | 0% | 0% | 0% | 16% | 1% | 31% | 3% | 0%
